# In the library only some 3% were active in any assay of this set; here they are far more common.
# zVAD death inh – L929 zVAD cell death inhibition; viability rescue, % at 10 µM; AID 1377; actives 0.38% (n = 220,000); L929 zVAD necroptosis rescue, ATP luminescence, 24 h; with zVAD 60 µM;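 active means activation, scaled between plate controls, above about 75%, limit read from the data; inactive means activation under that limit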;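 further: 0% = zVAD with DMSO and 100% = DMSO alone without zVAD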
# TNF necrop inh – TNF-alpha cell death inhibition in Jurkat FADD-/- cells; Jurkat FADD-/- TNF necroptosis rescue, ATP luminescence, 24 h; 0 = TNF only, 100 = no-TNF cells; activation (protection from cell death), % at 10 µM; actives 0.068% (n = 220,000); AID 463075;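 active means activation, meaning protection from cell death, of at least 50% relative to plate controls; inactive means activation below 50%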;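 further: necroptosis triggered by 40 ng/mL TNF-alpha added together with compound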
# HMGR II inh – blocks class II HMG-CoA reductase of Enterococcus faecalis; AID 1066; inhibition, % at 10 µM; purified E. faecalis HMGR, NADPH absorbance 340 nm kinetic; actives 0.41% (n = 190,000);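 active means inhibition above a set limit, the median over all tested compounds plus 3 SD, cut at about 9.5% in these data; inconclusive means no clear call, values can overlap the other calls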;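 further: enzyme runs in reverse so mevalonate oxidation gives rising NADPH absorbance; 0% = complete reaction with DMSO and 100% = background rate lacking mevalonate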
# 14-3-3 Bad PPI – disrupts binding of bovine 14-3-3 zeta to phospho-Bad peptide; P63103; actives 0.71% (n = 220,000); TR-FRET 14-3-3zeta/Dy647-pBad peptide displacement, 1 h; inhibition, % at 21.7 µM; AID 781;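 active means inhibition above about 70%, limit read from the data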;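 further: 0% = full 14-3-3 plus peptide FRET controls and 100% = background without 14-3-3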
# ROMK mod – modulators of human ROMK potassium channel | actives 2% (n = 130,000) | Tet-inducible ROMK, thallium flux fluorescence; actives lie on both sides | B-score at 10 µM | P48048 | AID 1918;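 active means signal ratio slope over the read window, or its plate-corrected B-score, at least 3 SD from the plate mean, either direction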;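 further: B-score of the F/F0 ratio slope over 7 to 12 s after thallium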
# Target sequence (P48048 whole entry, looked up): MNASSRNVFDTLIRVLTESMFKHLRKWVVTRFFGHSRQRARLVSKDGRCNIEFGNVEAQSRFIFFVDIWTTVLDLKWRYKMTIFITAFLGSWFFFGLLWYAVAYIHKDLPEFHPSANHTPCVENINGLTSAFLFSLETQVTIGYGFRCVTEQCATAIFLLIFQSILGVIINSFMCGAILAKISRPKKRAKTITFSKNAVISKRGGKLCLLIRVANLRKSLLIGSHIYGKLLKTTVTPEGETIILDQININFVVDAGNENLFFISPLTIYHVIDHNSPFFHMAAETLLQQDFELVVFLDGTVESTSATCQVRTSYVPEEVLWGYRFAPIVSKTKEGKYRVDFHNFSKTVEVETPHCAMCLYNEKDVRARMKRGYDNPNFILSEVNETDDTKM
# Calpain2 inh – inhibitors of pig calpain II. inhibition, % at 16 µM. AID 1236. purified calpain II, fluorogenic peptide substrate, 30 min. actives 0.37% (n = 220,000);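 active means inhibition above about 50%, limit read from the data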
# ROMK retest – human ROMK channel modulation, retest confirmation | shares compounds with ROMK mod | ROMK thallium flux, fluorescence ratio; active compounds read low | normalized thallium flux (F/F0 slope) at 10 µM | actives 54% (n = 3,000) | AID 1917;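 active means Flux at 10 µM at least 3 SD below or above vehicle control mean in one or both replicates; inconclusive means no clear call, values can overlap the other calls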
# The depositor's hits bear a star; ? = inconclusive; . = no result shown.
SMILES,zVAD death inh,TNF necrop inh,HMGR II inh,14-3-3 Bad PPI,ROMK mod,Calpain2 inh,ROMK retest
O=C1C=CC(=O)C(C2=C3C(=O)N(CCc4ccccc4)CC(=O)N3CCC2)=C1,0,-21,3,1,-3*,-7,0.051*
CC(C)C(c1nnnn1Cc1ccc(F)cc1)N1CCN(Cc2ccc3c(c2)OCO3)CC1 (centres undefined),0,-1,-6,10,-2.3*,16,0.054*
Cc1ccc(C(=O)N2C(CC(=O)Nc3ccc(Cl)cc3)C(=O)NC3CCCCC32)cc1 (centres undefined),4,-4,-12,-7,.,11,0.067*
O=C(N/N=C/c1cccs1)c1ccc(-n2cccc2)cc1,0,0,5,-6,.,-11,.
O=C(C1CCCN(S(=O)(=O)c2ccc(Cl)cc2)C1)N(Cc1cccs1)C1CC1 (centres undefined),0,-3,-4,4,-4*,22,0.058*
Cn1c(=O)c2[nH]c(N3CCCCC3)nc2n(C)c1=O,1,2,.,18,.,12,.
Cc1ccc(C(=O)OCC(=O)Nc2ccc(N(C)C)cc2)cc1NC(=O)c1ccco1,0,-1,-5,-9,0.5,-24,.
O=C(CNC(=S)N(Cc1ccccc1)Cc1cccnc1)NC1CCCC1,.,1,-7,-4,0.9,26,.
CCN(c1ccccc1)S(=O)(=O)c1ccc(F)cc1,0,-1,-3,5,.,23,.
O=C(NCc1nnc2c3ccccc3c(-c3ccccc3)nn12)c1ccc(Cl)cc1,0,2,2,-5,.,-14,0.073
Cc1cc(Cl)ccc1OCc1cn2cccnc2n1,-1,-1,-8,-1,4.1*,-15,?
CC1CCCCC1NS(=O)(=O)c1ccc(S(=O)(=O)NCc2ccncc2)cc1 (centres undefined),0,-8,-4,12,.,-6,.
O=C(O)c1cccc(NC(=S)NC(=O)c2ccc(-c3ccc(Cl)cc3)o2)c1,0,0,-1,-8,2.1*,-24,0.083
CC(C)(C)C1=Nn2c(nnc2-c2ccco2)SC1,0,0,-4,7,-0.4,-10,.
Cc1cc(=O)oc2cc(NC(=S)NCc3ccccn3)ccc12,1,-3,0,-22,-6.6*,-78,0.047*
COc1ccc(N(C(=O)CCl)C(C(=O)NCCc2ccccc2)c2cccs2)cc1Cl (centres undefined),1,-16,-3,-9,-3.3*,-7,0.063*
Cc1ccc(S(=O)(=O)N2CCCCC2)cc1NC(=O)COC(=O)Cc1cccc(C(F)(F)F)c1,0,-5,-3,-6,-4*,30,0.063*
Cc1cc(N2CCCC2)ccc1/C=C1\NC(=S)N(C)C1=O,0,-3,-4,-12,-3.2*,-10,0.025*
Fc1ccc(NCc2nnc(SCc3nnc(-c4ccccc4)o3)n2Cc2ccccc2)cc1,0,-9,1,5,-4.8*,-15,0.05*
O=C(Nc1ncc(Cl)cc1Cl)c1c(F)cccc1Cl,0,-1,-6,0,0.011,-50,.
Cc1cccc(-n2c(CCc3ccccc3)nnc2SCC(=O)c2ccccc2)c1,.,3,-8,-2,-1.7,45,.
Cc1cccc(-n2c(O)c(/C=N/NC(=O)c3ccccc3Cl)c3ccccc3c2=O)n1,1,1,-12,3,.,-40,.
O=c1c2cn[nH]c2nc(SCc2c(F)cccc2F)n1-c1ccc(Cl)cc1,-1,-1,4,-18,-2.3,-91,.
Cc1cc(/C=C2\SC(=S)NC2=O)c(C)n1-c1cccc(O)c1,2,0,.,-2,.,-5,0.053*
CC1CCC(C(C)C)C(OC(=O)Cn2c(-c3ccccc3)[n+](C)c3ccccc32)C1 (centres undefined),10,-6,-8,11,-6.3*,12,0.039*
CN(C)S(=O)(=O)c1cccc(C(=O)OCC(=O)Nc2sccc2C#N)c1,0,1,0,5,0.24,-61,.
COc1ccc(C(=O)c2cc([N+](=O)[O-])ccc2N2CCOCC2)cc1,-1,-6,-5,-2,5.6*,2,0.091
O=C(Nc1cccc(Cl)c1)N1CCN(C/C=C/c2ccccc2)CC1,6,1,-2,12,-3.6*,39,?
CN1C(=O)c2ccc(N3CCCC3)cc2C1=O,8,0,-3,0,.,7,.
CC(Cl)C(=O)Nc1ncc(C(F)(F)F)cc1Cl (centres undefined),0,1,-3,2,-0.25,-14,.
